The test has as its target Death-associated protein kinase 1 (Homo sapiens) (UniProt P53355). Conditions: at 1 µM.
Sequence of Death-associated protein kinase 1 (Homo sapiens) (P53355 whole entry, looked up): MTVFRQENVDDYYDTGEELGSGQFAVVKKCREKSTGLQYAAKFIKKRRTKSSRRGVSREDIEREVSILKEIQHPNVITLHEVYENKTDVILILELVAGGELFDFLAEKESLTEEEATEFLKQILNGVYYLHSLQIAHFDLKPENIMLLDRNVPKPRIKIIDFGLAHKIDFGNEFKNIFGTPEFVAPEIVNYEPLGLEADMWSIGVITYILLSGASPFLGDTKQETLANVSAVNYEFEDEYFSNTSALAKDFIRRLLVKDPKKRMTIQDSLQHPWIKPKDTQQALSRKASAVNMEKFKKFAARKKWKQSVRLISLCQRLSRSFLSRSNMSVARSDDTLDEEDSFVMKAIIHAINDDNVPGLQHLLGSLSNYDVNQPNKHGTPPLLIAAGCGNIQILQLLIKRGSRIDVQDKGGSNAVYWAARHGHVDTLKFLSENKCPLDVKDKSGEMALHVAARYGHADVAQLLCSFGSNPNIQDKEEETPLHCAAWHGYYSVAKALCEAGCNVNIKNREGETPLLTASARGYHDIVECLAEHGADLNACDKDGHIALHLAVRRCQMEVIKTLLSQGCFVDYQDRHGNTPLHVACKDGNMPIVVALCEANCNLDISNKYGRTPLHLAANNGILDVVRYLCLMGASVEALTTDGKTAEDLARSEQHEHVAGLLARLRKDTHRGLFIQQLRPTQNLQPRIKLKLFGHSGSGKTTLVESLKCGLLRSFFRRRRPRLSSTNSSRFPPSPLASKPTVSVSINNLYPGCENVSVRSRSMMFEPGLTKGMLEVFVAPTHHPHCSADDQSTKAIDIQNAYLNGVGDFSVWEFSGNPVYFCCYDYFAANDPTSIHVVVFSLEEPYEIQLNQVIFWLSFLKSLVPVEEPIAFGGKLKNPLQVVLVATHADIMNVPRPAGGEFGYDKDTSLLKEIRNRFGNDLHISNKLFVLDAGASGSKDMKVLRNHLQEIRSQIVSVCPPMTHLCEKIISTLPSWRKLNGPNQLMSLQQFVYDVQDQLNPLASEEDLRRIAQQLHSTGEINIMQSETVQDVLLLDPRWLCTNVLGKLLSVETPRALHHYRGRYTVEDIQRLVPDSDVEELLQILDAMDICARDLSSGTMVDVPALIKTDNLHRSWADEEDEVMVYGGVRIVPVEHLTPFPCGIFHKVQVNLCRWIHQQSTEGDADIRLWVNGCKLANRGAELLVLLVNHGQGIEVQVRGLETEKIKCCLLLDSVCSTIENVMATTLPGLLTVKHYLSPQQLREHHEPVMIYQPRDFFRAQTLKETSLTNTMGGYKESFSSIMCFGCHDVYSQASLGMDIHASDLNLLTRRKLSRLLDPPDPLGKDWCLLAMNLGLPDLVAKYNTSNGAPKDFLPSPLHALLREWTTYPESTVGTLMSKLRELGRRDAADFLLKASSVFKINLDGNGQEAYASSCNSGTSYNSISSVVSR
Take `COc1ccc(CNc2nc(N(CCO)CCO)nc3c2ncn3C(C)C)cc1`: the residual activity stood at 93%. The value for `CCCC(=O)Oc1ccc2[nH]c(C(=O)c3cc4ccccc4[nH]3)cc2c1` was 83%; that for `Oc1n[nH]c2nnc(-c3c(-c4ccccc4)nn4ccccc34)cc12` was 52%. Regarding `CC(C)(C)c1nc2c3ccc(F)cc3c3c(=O)[nH]ccc3c2[nH]1`, the residual activity came to 8%. In the case of `Cn1c2ccccc2c2c3c(c4c5ccccc5n(CCC#N)c4c21)CNC3=O` it was 101%; in that of `Nc1ccc2ncnc(NCCc3ccc(Oc4ccccc4)cc3)c2c1`, 94%; in that of `N#Cc1cnc2cnc(NCc3cccnc3)cc2c1Nc1ccc(F)c(Cl)c1`, 69%. `c1ccc(-c2n[nH]c3c2oc2ccccc23)cc1`: the residual activity was found to be 94%. The value for `Nc1cccc(-c2cc3c(Oc4cccc(O)c4)ncnc3[nH]2)c1` was 89%; that for `COc1cccc(-c2cc(=O)c3ccccc3o2)c1N` was 81%. Take `CC(C)n1cnc2/c(=N/c3cccc(Cl)c3)nc(NCCO)[nH]c21`: the residual activity was found to be 89%. Take `c1ccc(-c2n[nH]cc2-c2ccnc3ccccc23)nc1`: the residual activity turned out to be 91%. With `O=C1NC(=O)C(c2cn(CCCO)c3ncccc23)=C1c1cnccn1`, the residual activity turned out to be 94%.

Take `Cc1ccc(S(=O)(=O)/C=C/C#N)cc1`: the residual activity was found to be 88%. On to `CCOC(=O)c1c(C)[nH]c(/C=C2\C(=O)Nc3ccccc32)c1C`, for which the residual activity was found to be 83%. For the molecule `CNc1cc2c(Nc3cccc(Br)c3)ncnc2cn1`, the residual activity was determined as 97%.

Take `O=c1cc(N2CCOCC2)oc2c1ccc1ccccc12`: the residual activity amounted to 90%. Consider `Nc1n[nH]c2nnc(-c3c(-c4ccccc4)nn4ccccc34)cc12`, for which the residual activity is 83%. In the case of `Nc1ncnc2[nH]nc(Nc3ccc(F)cc3)c12`, the residual activity is 102%. Take `Cn1nc2c3c(cccc31)C(=O)c1ccccc1-2`: the residual activity turned out to be 85%. The value for `O=c1cc(-c2cccc3c2Sc2ccccc2S3)oc(N2CCOCC2)c1` was 91%. For `CCC(=O)Nc1ccc2ncnc(Nc3cccc(Br)c3)c2c1`, the residual activity came out at 80%.

With `CSc1nc(-c2ccc(F)cc2)c(-c2ccnc(NC(C)c3ccccc3)c2)[nH]1` (stereo unspecified), the residual activity worked out at 91%. The value for `O=c1cc(N2CCNCC2)oc2c(-c3ccccc3)cccc12` was 96%; that for `O=C(Nc1nc2ccccc2n1CCN1CCOCC1)c1cccc([N+](=O)[O-])c1` was 85%; that for `CCN(CC)CCNC(=O)c1c(C)[nH]c(/C=C2\C(=O)Nc3ccc(Cl)cc32)c1C` was 75%. Turning to `CC(=O)c1ccc(N2CCOCC2)cc1O`, the residual activity came out at 111%.

With `Cc1nc2cc3nc(-c4cccs4)cnc3cc2n1C`, the residual activity amounted to 94%. `Cc1ccc(NC2=CC(=O)c3sc(C)nc3C2=O)cc1`: the residual activity was 87%. On to `O=C(NC(NC(=S)Nc1ccc(F)c([N+](=O)[O-])c1)C(Cl)(Cl)Cl)C(c1ccccc1)c1ccccc1` (stereo unspecified), for which the residual activity came out at 90%. Turning to `CCOc1cc2ncnc(Nc3cccc(Br)c3)c2cc1OCC`, the residual activity came to 83%.

For the origin of these results see ChEMBL document CHEMBL2218924, “A broad activity screen in support of a chemogenomic map for kinase signalling research and drug discovery” (Biochem J, 2013).
